# Test results from article PMC7862700, “An all-to-all approach to the identification of sequence-specific readers for epigenetic DNA modifications on cytosine”.
# Assays:
# Test in all cases: DAPPL (digital affinity profiling via proximity ligation, sequencing); 10 mM Tris-HCl pH 7.5, 50 mM NaCl, 1 mM DTT, 4% glycerol, room temperature, 30 min; GST-TFs on glutathione beads, 16-mer random dsDNA library, 0.1% formaldehyde crosslink after washing; high values mean tight binding
# FLI1 = molecular target: T1, FLI1 (Homo sapiens, UniProt Q01543 1-452); settings: protein: recombinant; tags: N-terminal GST; dsDNA, one strand shown
# T1 sequence: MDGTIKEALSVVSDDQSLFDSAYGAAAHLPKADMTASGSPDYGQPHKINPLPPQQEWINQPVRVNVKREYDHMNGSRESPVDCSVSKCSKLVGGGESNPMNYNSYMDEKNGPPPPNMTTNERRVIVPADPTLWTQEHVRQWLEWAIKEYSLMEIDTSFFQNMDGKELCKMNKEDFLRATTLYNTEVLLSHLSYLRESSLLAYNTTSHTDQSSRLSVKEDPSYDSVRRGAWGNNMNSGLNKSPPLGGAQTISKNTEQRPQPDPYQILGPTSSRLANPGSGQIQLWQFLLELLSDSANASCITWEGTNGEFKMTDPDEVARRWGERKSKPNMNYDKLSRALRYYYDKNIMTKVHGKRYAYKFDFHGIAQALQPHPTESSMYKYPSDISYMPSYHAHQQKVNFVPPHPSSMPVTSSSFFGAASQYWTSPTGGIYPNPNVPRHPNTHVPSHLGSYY
# Outline: (§1)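 Binding signal is each hexamer's read frequency for a factor divided by its frequency in the tag-only sample. The factors were GST-fused human transcription factors from yeast, captured on glutathione beads, DNA-barcoded and pooled with that sample. Pools were incubated with 200 nmole of a random double-stranded 16-mer DNA library in Tris/NaCl/DTT/glycerol buffer at room temperature for 30 min, then washed, crosslinked with 0.1% formaldehyde, proximity-ligated with BsaI/T4 ligase (1 h, 37 °C), PCR-amplified and sequenced on an Illumina NextSeq500.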
# ELK1 = molecular target: T2, ELK1 (Homo sapiens, UniProt P19419 1-428); settings: protein: recombinant; tags: N-terminal GST; dsDNA, one strand shown
# T2 sequence: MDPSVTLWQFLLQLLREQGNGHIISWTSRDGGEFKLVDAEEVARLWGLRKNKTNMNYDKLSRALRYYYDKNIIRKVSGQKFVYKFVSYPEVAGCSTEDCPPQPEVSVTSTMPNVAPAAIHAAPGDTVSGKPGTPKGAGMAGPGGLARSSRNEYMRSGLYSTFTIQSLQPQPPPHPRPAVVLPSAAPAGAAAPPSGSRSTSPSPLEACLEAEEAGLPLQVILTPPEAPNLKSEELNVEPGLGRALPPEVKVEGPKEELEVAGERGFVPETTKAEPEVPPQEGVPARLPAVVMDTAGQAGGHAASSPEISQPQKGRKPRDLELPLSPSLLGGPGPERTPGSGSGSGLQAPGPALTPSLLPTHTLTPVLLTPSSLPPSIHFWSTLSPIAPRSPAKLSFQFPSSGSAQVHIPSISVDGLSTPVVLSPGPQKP
# Outline: as §1
# GABPA = molecular target: T3, GABPA (Homo sapiens, UniProt Q06546 1-454); settings: protein: recombinant; tags: N-terminal GST; dsDNA, one strand shown
# T3 sequence: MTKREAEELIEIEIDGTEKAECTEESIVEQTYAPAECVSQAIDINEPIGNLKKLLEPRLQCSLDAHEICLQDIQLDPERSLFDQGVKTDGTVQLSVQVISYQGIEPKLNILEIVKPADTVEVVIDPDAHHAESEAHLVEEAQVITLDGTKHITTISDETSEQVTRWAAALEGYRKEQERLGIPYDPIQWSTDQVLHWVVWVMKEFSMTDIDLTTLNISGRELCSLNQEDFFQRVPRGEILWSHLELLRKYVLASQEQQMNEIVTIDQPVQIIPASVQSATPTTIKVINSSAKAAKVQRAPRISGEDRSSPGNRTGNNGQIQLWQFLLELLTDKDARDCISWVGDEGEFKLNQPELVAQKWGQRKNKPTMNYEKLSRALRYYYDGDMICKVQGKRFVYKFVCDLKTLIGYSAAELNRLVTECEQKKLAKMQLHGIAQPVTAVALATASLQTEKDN
# Outline: as §1
# ELF1 = ELF1 (Homo sapiens, UniProt P32519 1-619); settings: protein: recombinant; tags: N-terminal GST; dsDNA, one strand shown
# ELF1, sequence (P32519 whole entry): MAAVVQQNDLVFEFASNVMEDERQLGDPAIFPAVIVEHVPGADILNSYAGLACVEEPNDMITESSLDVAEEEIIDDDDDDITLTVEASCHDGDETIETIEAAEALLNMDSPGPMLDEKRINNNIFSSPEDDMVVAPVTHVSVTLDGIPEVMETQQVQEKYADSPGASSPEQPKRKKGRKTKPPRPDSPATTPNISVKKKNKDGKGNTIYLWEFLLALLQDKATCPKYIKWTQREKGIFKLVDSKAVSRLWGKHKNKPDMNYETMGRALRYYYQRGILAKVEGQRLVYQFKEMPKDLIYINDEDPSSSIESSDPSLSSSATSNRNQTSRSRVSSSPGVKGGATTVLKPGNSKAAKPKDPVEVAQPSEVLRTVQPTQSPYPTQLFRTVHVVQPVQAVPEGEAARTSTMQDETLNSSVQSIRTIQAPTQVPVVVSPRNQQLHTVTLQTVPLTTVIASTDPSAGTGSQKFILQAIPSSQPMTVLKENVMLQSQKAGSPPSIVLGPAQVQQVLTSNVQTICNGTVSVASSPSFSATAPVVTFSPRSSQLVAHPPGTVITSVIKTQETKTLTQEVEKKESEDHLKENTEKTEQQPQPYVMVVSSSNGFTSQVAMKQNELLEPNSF
# Outline: as §1
# EHF = molecular target: T4, EHF (Homo sapiens, UniProt Q9NZC4 1-300); settings: protein: recombinant; tags: N-terminal GST; dsDNA, one strand shown
# T4 sequence: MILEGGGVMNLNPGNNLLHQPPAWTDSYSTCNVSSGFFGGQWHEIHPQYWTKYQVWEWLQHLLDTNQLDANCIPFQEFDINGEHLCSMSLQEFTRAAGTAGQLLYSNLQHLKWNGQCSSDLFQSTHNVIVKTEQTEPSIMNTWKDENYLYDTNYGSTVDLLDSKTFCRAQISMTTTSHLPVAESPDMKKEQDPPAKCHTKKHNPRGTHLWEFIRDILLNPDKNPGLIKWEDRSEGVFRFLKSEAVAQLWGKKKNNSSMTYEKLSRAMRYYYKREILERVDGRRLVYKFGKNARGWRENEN
# Outline: as §1
# SPIB = SPIB (Homo sapiens, UniProt Q01892 1-262); settings: protein: recombinant; tags: N-terminal GST; dsDNA, one strand shown
# SPIB, sequence (Q01892 whole entry): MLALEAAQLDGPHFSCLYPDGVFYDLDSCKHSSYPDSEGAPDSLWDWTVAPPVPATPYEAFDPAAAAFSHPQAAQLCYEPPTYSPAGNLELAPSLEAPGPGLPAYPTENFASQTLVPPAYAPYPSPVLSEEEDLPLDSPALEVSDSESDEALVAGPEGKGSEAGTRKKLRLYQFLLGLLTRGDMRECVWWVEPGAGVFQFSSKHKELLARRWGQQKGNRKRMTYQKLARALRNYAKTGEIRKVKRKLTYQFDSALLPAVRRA
# Outline: as §1
# ELK3 = molecular target: T5, ELK3 (Homo sapiens, UniProt P41970 1-407); settings: protein: recombinant; tags: N-terminal GST; dsDNA, one strand shown
# T5 sequence: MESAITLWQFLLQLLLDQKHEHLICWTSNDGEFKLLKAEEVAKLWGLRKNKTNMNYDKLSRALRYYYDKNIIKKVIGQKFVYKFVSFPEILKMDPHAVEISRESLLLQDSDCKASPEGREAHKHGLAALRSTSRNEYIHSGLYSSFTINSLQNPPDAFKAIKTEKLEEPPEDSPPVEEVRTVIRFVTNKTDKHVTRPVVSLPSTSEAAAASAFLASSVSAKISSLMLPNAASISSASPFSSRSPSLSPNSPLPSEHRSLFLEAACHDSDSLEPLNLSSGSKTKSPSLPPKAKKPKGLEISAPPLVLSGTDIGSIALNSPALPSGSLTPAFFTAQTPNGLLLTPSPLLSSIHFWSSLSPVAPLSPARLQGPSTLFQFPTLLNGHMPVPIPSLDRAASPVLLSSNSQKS
# Outline: as §1
# FEV = molecular target: T6, FEV (Homo sapiens, UniProt Q99581 1-238); settings: protein: recombinant; tags: N-terminal GST; dsDNA, one strand shown
# T6 sequence: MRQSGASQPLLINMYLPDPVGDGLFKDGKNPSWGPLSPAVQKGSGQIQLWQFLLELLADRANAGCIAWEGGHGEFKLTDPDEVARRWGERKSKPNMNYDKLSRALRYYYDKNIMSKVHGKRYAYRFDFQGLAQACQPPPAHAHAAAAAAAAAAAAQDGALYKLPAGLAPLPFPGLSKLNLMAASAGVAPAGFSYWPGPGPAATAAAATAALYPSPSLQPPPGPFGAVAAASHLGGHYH
# Outline: as §1
# HSF1 = HSF1 (Homo sapiens, UniProt Q00613 1-529); settings: protein: recombinant; tags: N-terminal GST; chain copies: 3; dsDNA, one strand shown
# HSF1, sequence (Q00613 whole entry): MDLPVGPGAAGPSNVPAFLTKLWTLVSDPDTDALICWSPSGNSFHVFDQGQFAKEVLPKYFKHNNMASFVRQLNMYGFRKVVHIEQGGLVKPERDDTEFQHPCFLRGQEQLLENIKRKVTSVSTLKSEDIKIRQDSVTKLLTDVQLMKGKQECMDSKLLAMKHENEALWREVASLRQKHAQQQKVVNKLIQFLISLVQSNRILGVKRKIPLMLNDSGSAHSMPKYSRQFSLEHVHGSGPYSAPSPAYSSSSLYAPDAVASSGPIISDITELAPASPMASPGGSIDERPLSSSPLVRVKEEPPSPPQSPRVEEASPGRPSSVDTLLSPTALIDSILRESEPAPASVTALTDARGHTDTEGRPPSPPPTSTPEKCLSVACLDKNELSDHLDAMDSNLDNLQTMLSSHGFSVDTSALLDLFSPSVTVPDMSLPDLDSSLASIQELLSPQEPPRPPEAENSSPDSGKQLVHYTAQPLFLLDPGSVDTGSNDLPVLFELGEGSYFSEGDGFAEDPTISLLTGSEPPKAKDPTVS
# Outline: as §1
sequence,measurement,setting,value
GATTAA,binding signal,FLI1,"1.01 fold enrichment (6-mer frequency, TF over GST control)"
same,binding signal,ELK1,"1.04 fold enrichment (6-mer frequency, TF over GST control)"
same,binding signal,GABPA,"1.04 fold enrichment (6-mer frequency, TF over GST control)"
same,binding signal,ELF1,"1.02 fold enrichment (6-mer frequency, TF over GST control)"
same,binding signal,EHF,"1.01 fold enrichment (6-mer frequency, TF over GST control)"
same,binding signal,SPIB,"1.02 fold enrichment (6-mer frequency, TF over GST control)"
same,binding signal,ELK3,"1.13 fold enrichment (6-mer frequency, TF over GST control)"
same,binding signal,FEV,"1.02 fold enrichment (6-mer frequency, TF over GST control)"
same,binding signal,HSF1,"2.83 fold enrichment (6-mer frequency, TF over GST control)"
